Efa HMGR inh: inhibitors of E. faecalis class II HMGR, primary screen, biochemical, Enterococcus faecalis; purified E. faecalis HMGR, NADPH absorbance 340 nm kinetic; inhibition, % at 10 µM; 190,000 compounds, 0.41% hits; HMG-CoA reductase (Enterococcus faecalis, mvaE); AID 1066, 2008;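 active = inhibition above a set limit, the median over all tested compounds plus 3 SD, cut at about 9.5% in these data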;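 note: enzyme runs in reverse so mevalonate oxidation gives rising NADPH absorbance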
L929 necroptosis: inhibitors of zVAD-triggered necroptosis, primary screen, L929 cells; L929 zVAD necroptosis rescue, ATP luminescence, 24 h; with zVAD 60 µM; viability rescue, % at 10 µM; AID 1377, 2008; 220,000 compounds, 0.38% hits;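 active = activation, scaled between plate controls, above about 75%, limit read from the data; inactive = activation under that limit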
TNF necrop inh: inhibitors of TNF-alpha triggered necroptosis, primary screen, cell-based, Jurkat FADD-/-, single concentration | Jurkat FADD-/- TNF necroptosis rescue, ATP luminescence, 24 h; 0 = TNF only, 100 = no-TNF cells | 220,000 compounds, 0.068% hits | AID 463075, 2010 | activation (protection from cell death), % at 10 µM;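 active = activation, meaning protection from cell death, of at least 50% relative to plate controls; inactive = activation below 50%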;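 note: necroptosis triggered by 40 ng/mL TNF-alpha added together with compound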
ROMK mod: ROMK potassium channel modulators, primary screen, cell-based, thallium flux, MLSMR library; Tet-inducible ROMK, thallium flux fluorescence; actives lie on both sides; AID 1918, 2009; B-score at 10 µM; 130,000 compounds, 2% hits; ATP-sensitive inward rectifier potassium channel 1 (Homo sapiens), P48048;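 active = signal ratio slope over the read window, or its plate-corrected B-score, at least 3 SD from the plate mean, either direction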;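 note: B-score of the F/F0 ratio slope over 7 to 12 s after thallium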
Target sequence (P48048 whole entry, looked up): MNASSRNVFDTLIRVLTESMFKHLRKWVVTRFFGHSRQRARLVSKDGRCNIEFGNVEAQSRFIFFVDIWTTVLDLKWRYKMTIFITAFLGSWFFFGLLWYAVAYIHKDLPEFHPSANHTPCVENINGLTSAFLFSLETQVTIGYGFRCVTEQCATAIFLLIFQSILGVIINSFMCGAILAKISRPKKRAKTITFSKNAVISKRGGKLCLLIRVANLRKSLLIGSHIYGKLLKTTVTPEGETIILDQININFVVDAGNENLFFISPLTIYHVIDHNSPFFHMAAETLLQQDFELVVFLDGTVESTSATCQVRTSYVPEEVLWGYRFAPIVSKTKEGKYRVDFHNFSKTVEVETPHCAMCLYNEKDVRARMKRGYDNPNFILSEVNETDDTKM
14-3-3 Bad inh: inhibitors of 14-3-3 zeta/Bad binding, primary screen, biochemical, TR-FRET, bovine 14-3-3 zeta. 220,000 compounds, 0.71% hits. 14-3-3 protein zeta/delta (Bos taurus), P63103. TR-FRET 14-3-3zeta/Dy647-pBad peptide displacement, 1 h. inhibition, % at 21.7 µM;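 active = inhibition above about 70%, limit read from the data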
Target sequence (P63103 whole entry, looked up): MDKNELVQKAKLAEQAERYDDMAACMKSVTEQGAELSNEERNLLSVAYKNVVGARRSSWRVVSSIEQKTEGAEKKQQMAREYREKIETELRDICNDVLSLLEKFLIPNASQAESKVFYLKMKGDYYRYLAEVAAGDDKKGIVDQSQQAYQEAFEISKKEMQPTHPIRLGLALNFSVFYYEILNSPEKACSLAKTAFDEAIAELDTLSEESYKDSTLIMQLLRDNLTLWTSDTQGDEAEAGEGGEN
Calpain2 inh: inhibitors of pig calpain II, primary screen, biochemical, fluorogenic peptide substrate, 1536-well | inhibition, % at 16 µM | purified calpain II, 30 min | 220,000 compounds, 0.37% hits;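 active = inhibition above about 50%, limit read from the data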
Each line names hits and unclear results; the compound was inactive in the other large screens; [ ] = dose if it differs, or a comment. Hits are enriched below; roughly 3% of the tested compounds scored in any of these assays.

CCOCCCNC(=O)c1ccccc1Br	none (no result: ROMK mod)
CC(C)CC(=O)Nc1ccc2c3c(cccc13)CC2	none
O=C(Nc1ccc(F)cc1)Nc1ccc([N+](=O)[O-])cn1	none
CC(C)(C)c1cc(CN2CCCC(O)C2)c(O)c(C(C)(C)C)c1 (centres undefined)	14-3-3 Bad inh 73
Cc1cccc(N2CC(O)(c3cccs3)[N+]3=C2CCCC3)c1 (centres undefined)	none
Cc1nc(-c2cn[nH]c2-c2ccc(O)cc2O)cs1	ROMK mod -3.1
CN(C)c1nc(NCc2ccccc2)nc(N/N=C/c2ccc(Cl)cc2Cl)n1	none (no result: ROMK mod)
CCCCCCCc1nn2c(=O)cc(O)nc2s1	none (no result: ROMK mod)
O=C1NCCCC1C(=O)Nc1ccccc1C(F)(F)F (centres undefined)	Efa HMGR inh active (no result: ROMK mod)
COc1cc(CNC2CCCCC2OC)cc(OC)c1OC (centres undefined)	none (no result: ROMK mod)
CCOC(=O)c1c(C)[nH]c(C(C)=O)c1C	none
Cc1nnc(Nc2ccc3c(c2)OCO3)c2ccccc12	14-3-3 Bad inh 82[fluorescence artefact?]
Nc1nc(C2C(=O)CCCC2=O)cs1	14-3-3 Bad inh 71 (no result: ROMK mod)
Cc1sc(NC(=O)c2cccs2)c(C(N)=O)c1C	L929 necroptosis 75
CC(/C=N\NC(=O)CN1CCN(S(=O)(=O)c2ccc(C)cc2)CC1)=C\c1ccccc1	14-3-3 Bad inh 80[fluorescence artefact?] (no result: ROMK mod)
CC1(C)CC(=O)c2cnc3c(C#N)cnn3c2C1	none
COc1ccc(N(CC(=O)NCCSC2CCCCC2)S(C)(=O)=O)c(OC)c1	none
COc1cccc(/C=N/Nc2ncnc3c2[nH]c2ccc(C)cc23)c1OC	14-3-3 Bad inh 88 (no result: Efa HMGR inh)
CCc1cccc(CC)c1NC(=O)CO/N=C(\C)c1cccs1	none
CCOC(=O)/C(C(C)=O)=C1\OC(=O)c2ccccc21	none
C/C(=N\O)C(=O)NCCCn1ccnc1	ROMK mod 2.1
Cc1sc2ncnc(NCC(c3ccco3)N(C)C)c2c1C (centres undefined)	14-3-3 Bad inh 82
CCN(CC)N=Nc1ccc(S(N)(=O)=O)cc1	Efa HMGR inh 10
CC(C)N1C(=O)/C(=C/c2nc3ccccc3c(=O)n2-c2ccccc2)c2ccccc21	14-3-3 Bad inh 77 (no result: ROMK mod)
CCOC(=O)c1ccc2nc(C(F)(F)F)[nH]c(=O)c2c1	14-3-3 Bad inh 77 (no result: ROMK mod)
COc1cc([N+](=O)[O-])ccc1-c1ccc(/C=N/NC(=O)c2ccccc2O)o1	14-3-3 Bad inh 89, Calpain2 inh 54 (no result: Efa HMGR inh)
COc1ccc(CC(=O)N2CCC(Nc3nc4ccccc4n3Cc3ccc(F)cc3)CC2)cc1	ROMK mod -4
CCC(C)NC(=O)CN(c1cc(Cl)cc(Cl)c1)S(C)(=O)=O (centres undefined)	none
CCOC(=O)C1(Cc2ccccc2C(F)(F)F)CCN(Cc2ccon2)CC1	none (no result: Efa HMGR inh, ROMK mod)
CCCCNC(=O)c1cc2c(=O)n3cccc(C)c3nc2n(Cc2ccccc2)c1=N	14-3-3 Bad inh 75 (no result: ROMK mod)
Cc1ccccc1N(CC(=O)N/N=C/c1cc(C)n(-c2ccccc2C)c1C)S(C)(=O)=O	ROMK mod 8.5
COC(=O)C1=C(C)N(Cc2ccco2)C(=O)N[C@H]1c1cccc(C(F)(F)F)c1	none
Cc1ccccc1NC(=O)Cc1nc(CSc2nnc(-c3ccc4c(c3)OCO4)o2)cs1	none
CCCCNC(=O)c1ccccc1Cl	none (no result: ROMK mod)
COc1ccc2nc(N/C(N)=N/S(C)(=O)=O)nc(C)c2c1	none (no result: Efa HMGR inh, ROMK mod)
Cc1cc(-c2n[nH]c(=S)n2/N=C/c2cccc(O)c2)n[nH]1	none (no result: Efa HMGR inh, ROMK mod)
C/C(=N\NC(=O)CSc1nc(C)cc(C)n1)c1ccc2c(c1)OCCO2	none
Cc1ccccc1CN1CCN(CC2CC3C=CC2C3)CC1 (centres undefined)	none
Cc1ccc(S(=O)(=O)Nc2cc(C)c(O)cc2C)cc1	none
Cc1cccc(NC(=O)CN2C(=O)N/C(=C/c3cc(C)n(-c4cccnc4)c3C)C2=O)c1	Calpain2 inh 51
O=[N+]([O-])c1ccc(Nc2ccccc2)nc1	TNF necrop inh 90
Cc1ccc(NC2OC(CO)C(O)C2O)cc1[N+](=O)[O-] (centres undefined)	Calpain2 inh 85 (no result: L929 necroptosis)
CCOc1ccc(C(=O)Nc2ccc(N3CCCC3)cc2)cc1	14-3-3 Bad inh 85[fluorescence artefact?]
Cc1cccc(N2CCN(C(=O)N3CCCCC3)CC2)c1C	none
CS(=O)(=O)N1CCc2cc(S(=O)(=O)N3CCCCC3)ccc21	Efa HMGR inh 16
O=C(N/N=C/c1ccccc1C(=O)O)c1cc(-c2ccc3c4c(cccc24)CC3)n[nH]1	Efa HMGR inh 13
CCOC(=O)c1nnn(-c2ccc([N+](=O)[O-])cc2[N+](=O)[O-])c1C	none
COc1ccc(OC)c2c1nc1n2CCS1	none
COc1cccc(C(c2nnnn2Cc2ccc(F)cc2)N2CCC(C(N)=O)CC2)c1OC (centres undefined)	14-3-3 Bad inh 77
COc1coc(C(O)C[N+](=O)[O-])cc1=O (centres undefined)	none
CC(C)OC(=O)NCCOC(=O)Nc1ccccc1Cl	none
C/C(=N\NC(N)=O)c1cccc(Cl)c1	14-3-3 Bad inh 75[fluorescence artefact?] (no result: ROMK mod)
Nc1cc2nc[nH]c2cc1N	14-3-3 Bad inh 92
C#CCOCCOCCOCCNc1nc(N2CCN(C(=O)Cn3cc(CCCCN)nn3)CC2)nc(N2CCN(C(=O)[C@H](C)n3cc(CCCN=C(N)N)nn3)CC2)n1	14-3-3 Bad inh 80
CCSc1nnc(NC(=O)Cc2cc(OC)c(OC)c(OC)c2)s1	none
COc1cc2oc(-c3ccc(O)cc3)cc(=O)c2c(OC)c1O	none (no result: Efa HMGR inh, ROMK mod)
Cc1ccc(NS(=O)(=O)c2ccc3c(c2)NC(=O)CC(=O)N3)cc1C	Efa HMGR inh 9.9
Cc1ccc(-n2nnnc2CCl)cc1	none
Cc1nn(CCC(=O)O)c2nc(-c3cccnc3)cc(C(F)(F)F)c12	14-3-3 Bad inh 73 (no result: ROMK mod)
Cc1[nH]c2ccc(-c3nnc(SCC(=O)c4ccc(F)cc4)o3)cc2c1C	none

Source: PubChem BioAssay (several laboratories)
